Usually viability stands for a read-out of living cells in per cent, often relative to untreated cells. A word on the inhibition: it is the relative decrease from the control value, in per cent.

Data on nine compounds can be found in PubChem BioAssay.

SMILES strings stand for the structures. Records with an inconclusive call do not appear. Activity calls are given as the source filed them.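 How the source made its calls, unless noted: active means cell viability at or below a set limit in both duplicate runs, the limit being the all-compound median minus 4 SD (cut at about 23% in these data, passing the limit was not always enough); inconclusive means no clear call, values can overlap the other calls; inactive means the rest.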

Experiment [1] can be described thus: Her2 expression decrease, cell viability multiplex – SKBR3 breast tumor cells, AlphaScreen, ATP viability, primary screen (AID 461;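 active means Her2 level under about 52% in both replicate screens, with viability over 70% of control, limit read from the data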;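 on Her2 level: lower value means less Her2 protein in the cells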;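 on viability: percent of carrier control wells set as 100% viability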). To be noted: SKBR3 Her2 protein level, 18-24 h, measured here: SKBR3 viability, ATP luminescence, at 10 µM. Background: Bead proximity is the source of the signal in Alpha formats.
Experiment [2] addresses Receptor tyrosine-protein kinase erbB-2 (Homo sapiens) (UniProt P04626). Described as above. To be noted: 18-24 h, at 10 µM, stronger effect = lower value.
The nature of experiment [3]: reduced viability of SK-BR-3 breast cancer cells – cell-based, 24 h, human, pilot screen (AID 572;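 active means viability at or below 10% of carrier control in both of two separate runs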;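 further: compound exposure lasted between 18 and 24 h rather than exactly 24 h; 100% = carrier-treated control wells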). To be noted: SK-BR-3 viability, CellTiter-Glo luminescence, at 10 µM, stronger effect = lower value.
A short description of experiment [4]: HUVEC growth inhibition – cell-based, human, primary screen (AID 575;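 active means viability at or below 30% in both replicate assays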;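 further: 100% = median of untreated cell wells with 0.1% DMSO on each plate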). To be noted: HUVEC proliferation, CellTiter-Glo luminescence, 72 h; at 10 µM; stronger effect = lower value.
Experiment [5] in a line: H69AR cell proliferation blockers – human, duplicate replicates, primary screen (AID 580;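 active means viability at or under a set limit in both replicates, limit being median viability minus 3 SD, cut at about 48% in these data, passing the limit was not always enough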;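 further: 100% = mean luminescence of untreated wells and 0% = no signal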). To be noted: H69AR lung tumor cells viability, ATP luminescence, 72 h; at 10 µM; stronger effect = lower value.
Experiment [6] is described as follows: MRP1 drug-resistance reversers in H69AR cells – cell-based, doxorubicin co-treatment, pilot screen (AID 601;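 active means viability loss from added drug above about 55%, and viability with drug at most 40%, in both replicates, limit read from the data, passing the limit was not always enough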). To be noted: CellTiter-Glo, 72 h, at 10 µM; for differential viability (reversal): stronger effect = higher value. For orientation: Cellular ATP, detected with luciferase, serves as a proxy for viable cell number.
A short description of experiment [7]: yeast transport mutant growth inhibition pilot in 384-well plates, post-Golgi transport modulator project (AID 636; in the data active means inhibition above about 31%). To be noted: absorbance 615 nm, about 18 h, stronger effect = higher value.
Experiment [8] is described as follows: growth suppression of yeast trafficking mutant, preliminary HTS, modulators of trafficking downstream of Golgi apparatus project, 1536-format plate, OD 615 nm (AID 637; in the data active means inhibition above about 30%). To be noted: yeast transport mutant growth, absorbance 615 nm, 18 h; stronger effect = higher value.
The nature of experiment [9]: S. cerevisiae growth inhibition in permissive medium (OD615), pilot counter-assay for S. cerevisiae lifespan shortening project, permissive growth control (AID 705;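 active means growth inhibition above 25% in both replicates, a cutoff set 3 SD above the mean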). To be noted: OD615, 24 h, at 10 µM, stronger effect = higher value.
A short description of experiment [10]: S. cerevisiae growth inhibition in restrictive medium, OD615, pilot screen, restrictive growth control, yeast lifespan reduction project (AID 706;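 active means growth inhibition above a set limit, 3 SD over mean compound inhibition, in both replicates, cut at about 43% in these data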;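 further: modified DeaD lifespan yeast strain shifted to restrictive glucose medium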). To be noted: OD615, 48 h, at 10 µM, stronger effect = higher value.
Experiment [11] is described as follows: doxorubicin toxicity protection in MRP-1 cells – H69AR cells, CellTiter-Glo, duplicate, MRP-1 activator project, pilot screen (AID 807;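 active means viability increase at or above a cutoff of the median across tested compounds plus 3 SD, cut at about 8.5% in these data, passing the limit was not always enough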;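 further: compound pretreatment 18-22 h then 72 h combined with doxorubicin; 0% = doxorubicin alone and 100% = vehicle without doxorubicin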). To be noted: H69AR viability with doxorubicin, CellTiter-Glo luminescence; at 10 µM; stronger effect = higher value.
Experiment [12] in a line: viability of HCT116 without oncogenic beta-catenin – human colon tumor cells, pilot screen (AID 823).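 Further: 0% = wells killed by 20 µM Hyamine and 100% = untreated DMSO cell wells.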 To be noted: HCT116 beta-catenin knockout viability, CellTiter-Glo, 60 h; at 10 µM; stronger effect = lower value.
Experiment [13] in a line: viability of PTEN-null HCT116 cells – cell-based, HCT116 clonal line, CellTiter-Glo, pilot screen (AID 824;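 active means viability at or below 27.92% in each of two runs, the all-compound median minus 4 SD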;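 further: 0% = 20 µM Hyamine control and 100% = vehicle cell control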). To be noted: HCT116 PTEN-deleted viability, 60 h, at 10 µM, stronger effect = lower value.
The nature of experiment [14]: RAM pathway blockade in budding yeast – dse1pr::URA3 reporter, 5-FOA selection, pilot screen (AID 869;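 active means inhibition over a set limit, the all-compound mean plus 3 SD, in both replicate runs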;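 further: 0% = DMSO wells with no growth and 100% = 10 µM 1-NA-PP1 with full growth; RAM network block rescues cells from 5-FOA so hits raise OD615 growth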). To be noted: S. cerevisiae dse1pr::URA3 5-FOA growth, OD615, 2 d; at 10 µM; stronger effect = higher value; strain carries analog-sensitive mutant Cbk1 kinase.
A short description of experiment [15]: RAM signaling pathway blockade in yeast – S. cerevisiae, Pdr1DBD-CYC8 efflux-inhibited sensitized strain, primary screen (AID 1298;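 active means RAM network inhibition above 8.4% in each of two replicates, 3 SD over the compound average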;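 further: 0% = DMSO untreated cells without growth and 100% = 10 µM 1-NA-PP1 full growth; higher means more yeast growth rescued from 5-FOA killing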). To be noted: S. cerevisiae cbk1-as DSE1-URA3 strain, 5-FOA growth OD615, 2 d; at 50 µM; stronger effect = higher value.
Where [16] appears, read: H69AR cells + 2 uM doxorubicin, measured here: viability with 2 uM doxorubicin, stronger effect = lower value.
[17] abbreviates: H69AR cells, compound alone cytotoxicity.

Receptor tyrosine-protein kinase erbB-2 (Homo sapiens), sequence (P04626 whole entry, looked up): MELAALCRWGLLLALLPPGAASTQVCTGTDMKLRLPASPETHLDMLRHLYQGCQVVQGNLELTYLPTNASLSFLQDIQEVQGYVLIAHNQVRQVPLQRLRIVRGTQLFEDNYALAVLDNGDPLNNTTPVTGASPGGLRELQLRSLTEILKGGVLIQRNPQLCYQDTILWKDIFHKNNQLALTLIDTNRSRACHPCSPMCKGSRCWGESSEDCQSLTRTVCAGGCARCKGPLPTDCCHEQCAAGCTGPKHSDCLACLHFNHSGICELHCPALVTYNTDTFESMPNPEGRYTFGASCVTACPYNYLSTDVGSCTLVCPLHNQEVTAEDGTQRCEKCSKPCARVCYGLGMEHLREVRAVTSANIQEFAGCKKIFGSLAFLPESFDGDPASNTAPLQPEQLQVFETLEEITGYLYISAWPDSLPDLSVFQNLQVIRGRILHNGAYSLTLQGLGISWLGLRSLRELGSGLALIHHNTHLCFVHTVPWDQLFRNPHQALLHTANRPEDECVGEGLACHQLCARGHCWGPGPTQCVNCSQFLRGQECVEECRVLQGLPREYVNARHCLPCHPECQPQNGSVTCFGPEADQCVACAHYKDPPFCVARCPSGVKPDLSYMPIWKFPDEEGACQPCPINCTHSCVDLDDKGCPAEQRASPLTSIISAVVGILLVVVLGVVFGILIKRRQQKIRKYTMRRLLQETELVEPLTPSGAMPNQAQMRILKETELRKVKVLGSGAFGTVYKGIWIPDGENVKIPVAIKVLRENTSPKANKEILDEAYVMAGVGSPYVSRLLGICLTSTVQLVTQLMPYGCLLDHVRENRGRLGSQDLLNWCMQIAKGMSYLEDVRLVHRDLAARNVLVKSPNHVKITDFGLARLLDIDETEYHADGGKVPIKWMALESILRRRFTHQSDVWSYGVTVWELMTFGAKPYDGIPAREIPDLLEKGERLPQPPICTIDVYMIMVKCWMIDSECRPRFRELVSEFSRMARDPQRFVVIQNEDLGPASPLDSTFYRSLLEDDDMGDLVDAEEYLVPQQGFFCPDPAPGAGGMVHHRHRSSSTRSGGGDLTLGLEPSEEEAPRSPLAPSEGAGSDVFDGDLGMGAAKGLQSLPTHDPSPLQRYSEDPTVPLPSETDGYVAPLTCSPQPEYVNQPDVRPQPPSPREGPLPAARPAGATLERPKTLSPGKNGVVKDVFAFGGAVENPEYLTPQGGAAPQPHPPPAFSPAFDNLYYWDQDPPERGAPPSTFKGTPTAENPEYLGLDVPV

On to `COc1cc(NC(=O)CN(c2cc(C)cc(C)c2)S(=O)(=O)c2c(C)noc2C)cc(OC)c1`, for which the viability in experiment [1] is 88.5%; in [3] it was 88.5% (inactive); in [4] it was 80.8% (inactive); in experiment [5], 83.8% (inactive); in experiment [6] (setting [16]), 84.3%; in experiment [6] (setting [17]), 83.8%. For the same compound, the values for the viability in [12] and in [13] were 92.3% (inactive) and 87.5% (inactive), respectively. For the same compound, the Her2 level in [2] was 108% (inactive). For the same compound, the differential viability (reversal) in experiment [6] (H69AR cells + 2 uM doxorubicin) was -0.43% (inactive). In addition, the inhibition in [7] was 0.9% (inactive); in experiment [8] it was -5% (inactive); in [14], 2.82% (inactive). Further, the growth inhibition in experiment [9] was -14.8% (inactive); in experiment [10] it was -18.5% (inactive). Besides, the viability increase in [11] is -4.92% (inactive). The RAM network inhibition in experiment [15] is 4.61% (inactive).
For the compound `O=C(CN1CCN(Cc2ccc(F)cc2Cl)C1=O)NCCCN1CCOCC1`, the viability is 99% in [1]; 99% (inactive) in experiment [3]; 95.2% (inactive) in experiment [4]; 102% (inactive) in experiment [5]; 87.8% in experiment [6] (setting [16]); 102% in experiment [6] (setting [17]). The viability in [12] was 94.5% (inactive); in experiment [13] it was 97.3% (inactive). Besides, in experiment [2], the Her2 level is 104% (inactive). The differential viability (reversal) in experiment [6] (H69AR cells + 2 uM doxorubicin) is 14% (inactive). The results for the inhibition in experiment [7], in [8] and in experiment [14] were -3.07% (inactive), -5.08% (inactive) and 0.47% (inactive), respectively. In addition, the growth inhibition in experiment [9] is -6.96% (inactive); in experiment [10], 8.75% (inactive). For the same compound, the viability increase in experiment [11] was -0.41% (inactive). Besides, the RAM network inhibition in experiment [15] was 1.91% (inactive).
Consider `COc1ccc(N2C(=O)CCC(C(=O)N3CCCCC3)C2c2ccc(OC)c(OC)c2)cc1` (stereo not drawn), for which the viability in [1] was 100%; in [3], 100% (inactive); in experiment [4] it was 92.3% (inactive); in experiment [5], 95.4% (inactive); in [6] (setting [16]), 93.2%; in experiment [6] (setting [17]) it was 95.4%. In addition, the viability in experiment [12] was 105% (inactive); in [13], 98.2% (inactive). The Her2 level in experiment [2] was 90.5% (inactive). In addition, the differential viability (reversal) in [6] (H69AR cells + 2 uM doxorubicin) is 2.14% (inactive). Besides, the inhibition is -6.67% (inactive) in experiment [7], -1.11% (inactive) in experiment [8] and 0.405% (inactive) in [14]. Further, the growth inhibition in [9] is -0.77% (inactive); in [10] it was -8.71% (inactive). Moreover, the viability increase in experiment [11] was 0.42% (inactive). In experiment [15], the RAM network inhibition was 2.24% (inactive).
On to `CC1Cc2nc(SCC(N)=O)n(Cc3ccccc3)c(=O)c2S1` (stereo not drawn), for which the viability was 88.5% in [1]; 88.5% (inactive) in experiment [3]; 93.7% (inactive) in experiment [4]; 88.3% (inactive) in [5]; 79.6% in [6] (setting [16]); 88.3% in [6] (setting [17]). The viability is 95.3% (inactive) in experiment [12] and 90.9% (inactive) in experiment [13]. Moreover, the Her2 level in experiment [2] was 100% (inactive). For the same compound, in [6] (H69AR cells + 2 uM doxorubicin), the differential viability (reversal) is 8.68% (inactive). In addition, the inhibition in experiment [7] was -3.6% (inactive); in experiment [8] it was -4.67% (inactive); in experiment [14] it was 1.32% (inactive). The values for the growth inhibition in experiment [9] and in experiment [10] were -18.9% (inactive) and -26.3% (inactive), respectively. The viability increase in experiment [11] is -1.84% (inactive). For the same compound, in [15], the RAM network inhibition is 1.84% (inactive).
Consider `CCn1cc(C(=O)NCC2CCCO2)c(=O)c2cc(S(=O)(=O)N(C)C3CCCCC3)ccc21` (stereo not drawn), for which the viability is 83.5% in experiment [1]; 83.5% (inactive) in experiment [3]; 69.5% (inactive) in [4]; 68.5% (inactive) in experiment [5]; 80% in experiment [6] (setting [16]); 68.5% in experiment [6] (setting [17]). Further, the viability in experiment [12] is 88.9% (inactive); in experiment [13] it was 87% (inactive). For the same compound, in experiment [2], the Her2 level is 93.5% (inactive). Further, in [6] (H69AR cells + 2 uM doxorubicin), the differential viability (reversal) was -11.5% (inactive). Also, the inhibition in experiment [7] was -1.41% (inactive); in [8] it was 1.5% (inactive); in [14], 4.23% (inactive). Moreover, the growth inhibition is -2.38% (inactive) in experiment [9] and -2.37% (inactive) in experiment [10]. Also, the viability increase in [11] is -5.22% (inactive). Further, the RAM network inhibition in [15] was -0.83% (inactive).
Take `CCOC(=O)N1CCC(NC(=O)C2CCCN(C(=O)c3cc4sccc4n3C)C2)CC1` (stereo not drawn): the viability in [1] was 113%; in [3] it was 113% (inactive); in [4], 82.2% (inactive); in experiment [5] it was 94.8% (inactive); in [6] (setting [16]), 95.7%; in [6] (setting [17]), 94.8%. Also, the viability in experiment [12] was 96.7% (inactive); in [13], 95.7% (inactive). For the same compound, the Her2 level in experiment [2] is 114% (inactive). For the same compound, the differential viability (reversal) in experiment [6] (H69AR cells + 2 uM doxorubicin) was -0.91% (inactive). Besides, the results for the inhibition in [7], in experiment [8] and in experiment [14] were -2.4% (inactive), -0.83% (inactive) and 0.665% (inactive), respectively. Moreover, the growth inhibition was -18% (inactive) in experiment [9] and -12.6% (inactive) in experiment [10]. Moreover, the viability increase in [11] was 0.63% (inactive). Further, the RAM network inhibition in [15] is 0.11% (inactive).
For the compound `Cc1ccnc(SCCn2c(N3CCN(Cc4ccccc4)CC3)nc3c2c(=O)[nH]c(=O)n3C)n1`, the viability is 85% in experiment [1]; 85% (inactive) in experiment [3]; 91.7% (inactive) in experiment [4]; 87.5% (inactive) in [5]; 88.4% in [6] (setting [16]); 87.5% in experiment [6] (setting [17]). The viability in experiment [12] was 95.7% (inactive); in experiment [13] it was 99.3% (inactive). Moreover, the Her2 level in experiment [2] was 93.5% (inactive). The differential viability (reversal) in experiment [6] (H69AR cells + 2 uM doxorubicin) is -0.99% (inactive). For the same compound, the inhibition in experiment [7] is -3.6% (inactive); in experiment [8], -4.59% (inactive); in experiment [14], 0.145% (inactive). Further, the figures for the growth inhibition in [9] and in experiment [10] were 3.26% (inactive) and 0.065% (inactive), respectively. Further, in [11], the viability increase is -1.27% (inactive). Besides, the RAM network inhibition in experiment [15] is 2.81% (inactive).
As to `COc1ccc(-c2nc3c(n2O)CCC/C3=N\O)cc1`, the viability in experiment [1] was 89.5%; in experiment [3], 89.5% (inactive); in [4] it was 67.4% (inactive); in experiment [5], 86.5% (inactive); in [6] (setting [16]), 81.5%; in experiment [6] (setting [17]) it was 86.5%. The viability in [12] is 94.2% (inactive); in experiment [13], 96% (inactive). For the same compound, the Her2 level in experiment [2] is 88.5% (inactive). The differential viability (reversal) in experiment [6] (H69AR cells + 2 uM doxorubicin) was 5% (inactive). The inhibition was -1.43% (inactive) in experiment [7], 0.33% (inactive) in experiment [8] and 0.805% (inactive) in experiment [14]. Also, the growth inhibition in experiment [9] is 1.93% (inactive); in experiment [10] it was 4.75% (inactive). Further, the viability increase in experiment [11] was -4.71% (inactive). The RAM network inhibition in [15] was 3.84% (inactive).
`CCOC(=O)N1CCN(c2cc(=O)n(-c3cccc(Br)c3)c(=O)[nH]2)CC1`: the viability was 99.5% in experiment [1]; 99.5% (inactive) in experiment [3]; 94.4% (inactive) in experiment [4]; 103% (inactive) in experiment [5]; 85.5% in [6] (setting [16]); 103% in [6] (setting [17]). The viability in experiment [12] was 108% (inactive); in experiment [13] it was 93.5% (inactive). Besides, the Her2 level in experiment [2] is 108% (inactive). In addition, in [6] (H69AR cells + 2 uM doxorubicin), the differential viability (reversal) was 17.2% (inactive). The inhibition in experiment [7] was -3.2% (inactive); in experiment [8], -1.8% (inactive); in experiment [14], 3.14% (inactive). Moreover, the growth inhibition in experiment [9] is -9.72% (inactive); in experiment [10], -24.3% (inactive). The viability increase in experiment [11] was -2.79% (inactive). Moreover, the RAM network inhibition in experiment [15] is 3.07% (inactive).
